Common to all, as to experiment: NCI-60 one-dose screen, 48 h (100 = growth as untreated, 0 = no growth, -100 = all killed)
Details in all cases: 10 µM unless noted

Test [1] concerns HCT-15 colon.
Test [2] has as its system HT29 colon.
Test [3] relates to SNB-75 CNS.
Test [4] concerns SNB-19 CNS.
Test [5] deals with U251 CNS.
Test [6] relates to PC-3 prostate.
In test [7] the test system is SK-MEL-5 melanoma.
In test [8] the test system is UACC-62 melanoma.
For test [9], the system named is LOX IMVI melanoma.
Test [10] relates to SK-MEL-28 melanoma.

Compounds without any hit were thinned out: in the full panel of roughly 83,000, 20% have a hit.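 Treatment: one concentration, 48 hours, 96-well format. Scoring: percent growth, with anything below 10 considered active.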 Unmarked numbers belong to inactive results. Activity calls are given as the source filed them.

`CCC(C)(C)c1ccc(Nc2ccc(Nc3ccc(C(C)(C)CC)cc3)cc2)cc1`: the growth in test [1] is 91.2%; in test [2], 67%; in test [3], 93%; in [4], 95.9%; in test [5], 90.7%; in [6] it was 65.8%. Besides, the growth is 99.2% in [7], 83.2% in test [8], 89.9% in test [9] and 105% in [10].
For the compound `O=C(Oc1ccc2c(c1)sc1nc(-c3ccccc3)[nH]c(=O)c12)C(F)(F)F`, the growth in test [1] was 22.2%; in [2], 75.6%; in test [3], 10.7%; in [4] it was 45.6%; in [5], 28.9%; in test [6], 43.1%. The growth in [7] is 11.6%; in test [8], 11.3%; in test [9] it was 18.8%; in test [10] it was 36%.
In the case of `Cc1ccc(C)c2c1sc1nc(N3CCOCC3)c(C#N)c(=O)n12`, the growth in [1] was 102%; in test [2], 97.2%; in test [3], 53.2%; in test [4] it was 96.3%; in [5] it was 58.9%; in test [6], 18.5%. The growth in test [7] is 88.5%; in [8], 90.2%; in test [9], 67%; in [10] it was 103%.
On to `Cc1c(O)cc(-c2cnc(N/N=C/c3ccccc3)s2)c(O)c1C`, for which the growth is 79.1% in [1]; 104% in [2]; 98% in test [3]; 105% in test [4]; 97.9% in test [5]; 69.7% in [6]. In addition, the growth in [7] is 85.8%; in [8], 81.9%; in [9], 79.9%; in test [10] it was 92.2%.
For the compound `Cc1ccc(NC(=O)c2cc3ccccc3cc2O)c(C)c1`, the growth in test [1] is 77.4%; in test [2] it was 104%; in test [3], 96.8%; in test [4] it was 105%; in test [5] it was 97.5%; in test [6], 35.9%. The growth in test [7] was 49.4%; in test [8], 66.1%; in test [9], 88%; in test [10], 81.9%.
As to `CN(C)CCC(=O)C1CC1`, the growth in test [1] is 106%; in test [2], 99.3%; in test [3] it was 102%; in [4], 96%; in [5], 102%; in test [6], 99.2%. The growth is 106% in test [7], 99.2% in test [8], 99% in test [9] and 107% in test [10].
As for `C=C(C)[C@@H]1CC[C@]2(C)[C@H](C=CC3=C4C[C@@](C)(CO)CC[C@]4(C)CC[C@]32C)[C@@]1(C)CCCN`, the growth in test [1] was -82% (active); in test [2], -38.7% (active); in test [3] it was -6.45% (active); in test [4], 34.3%; in test [5], -64.5% (active); in test [6] it was -34% (active). For the same compound, the growth in test [7] is 17.5%; in test [8] it was 77.6%; in test [9] it was -100% (active); in [10] it was -79.8% (active).
Turning to `Cc1c2ncccc2nc2[nH]c3ccc(OCCN(C)C)cc3c12`, the growth in test [1] is 15.7%; in [2], 5.4% (active); in test [3], 63%; in test [4], 15.3%; in test [5], 20.3%; in test [6], 12.1%. Further, the growth in test [7] is 47%; in test [8] it was 35.2%; in test [9] it was 18%; in test [10] it was 78.5%.
As to `CCN1C2CCC1/C(=C\c1ccccc1)C(=O)/C2=C/c1ccccc1`, the growth in [1] is 38.5%; in [2], 42.3%; in [3] it was 50.6%; in test [4], 65.5%; in test [5], 24.5%; in [6], 47.7%. Further, the growth was 56.6% in [7], 40.1% in [8], 25.2% in test [9] and 77.1% in [10].
`CN(C)CCCNC(=O)c1cncnc1Nc1ccc2c(ccn2Cc2cccc(F)c2)c1`: the growth in test [1] is 63.2%; in test [2], 39.1%; in test [3], 78%; in test [4], 92.5%; in test [5], 68.9%; in test [6], 86%. The growth is 91.4% in test [7], 100% in [8], 76.7% in [9] and 89.6% in [10].
For the compound `COc1cc2c3c(c4c5ccccc5[nH]c4c2c(OC)c1OC)C(=O)N(CCN1CCCCC1)C3=O`, the growth in test [1] is -87.2% (active); in test [2] it was -39.6% (active); in test [3], 63.5%; in test [4] it was 30.1%; in test [5] it was -60.3% (active); in [6] it was 31.3%. Further, the growth in test [7] is 31.7%; in test [8], 48.4%; in [9], -92% (active); in test [10], 52.2%.
As for `COc1ccc2c(c1)c(-c1nc(-c3ccc4ccccc4c3)cs1)cn2C`, the growth was 73% in [1]; 51.3% in test [2]; 109% in test [3]; 99.8% in test [4]; 91% in [5]; 87.1% in [6]. For the same compound, the growth in [7] was 94.5%; in test [8], 91.3%; in test [9] it was 86%; in test [10] it was 89.6%.
Turning to `O=C(O)c1cn(C2CC2)c2cc(N3CCN(C(=O)N/N=C/c4cccc5ccccc45)CC3)c(F)cc2c1=O`, the growth is 97.9% in [1]; 105% in test [2]; 97% in test [3]; 85.9% in test [4]; 100% in [5]; 105% in test [6]. Also, the growth in test [7] is 94%; in test [8] it was 88.7%; in [9] it was 67.8%; in test [10], 98.1%.

Values taken from PubChem BioAssay (NCI).
